The record followed here is ChEMBL document CHEMBL3988442, “University of Dundee, Small-Polar-MMV Screening Library” (2021).

The test addresses AMP-activated protein kinase, AMPK (Homo sapiens) (UniProt P54646+O43741+P54619+Q9UGJ0+Q9Y478+Q13131+Q9UGI9). The test is described as follows: AMP-dependent Kinase enzyme assay. An in vitro enzyme assay that detects ADP turnover that is directly proportional to AMPK activity. This uses naive AMPK that is activated during the assay with MK-8722. It counts as functional. The arrangement: scale not given: direction of the effect not stated beside the values. The conditions noted are these: 30 µM.
On to `CC(CN1CCOC1=O)NC(=O)c1cccc(C#N)c1` (centres undefined), for which the Percent Effect stood at 11.8%. Then `CCNC(=O)C1CCN(Cc2ccccc2OCC(F)(F)F)CC1`, with -3.27%; and `CCNC(=O)[C@@H]1C[C@H](N)CN1c1cc(CC)nc(N(C)C)n1`, with -13.7%; and `Nc1cc(N2CCC(c3cc(Cc4ccccc4)n[nH]3)CC2)ccn1`, with -5.64%. The same measure for `CC(=O)N1CC(C(=O)NC(C)c2cnn(C)c2C)C1` (centres undefined): 8.59%; for `CCCn1nnnc1COC(=O)C1COc2ccc(Cl)cc2C1` (centres undefined): 19.7%.

Turning to `Cc1nnc(N2CCc3cnc(C(C)C)nc3C2)c(C#N)c1C`, the Percent Effect is -15.2%. As to `O=C(CCc1ccc(Cl)cc1)N[C@@H]1CC[C@@H](O)[C@@H]1O`, the Percent Effect came out at 14.5%. Consider `CC1CN(c2ccccc2Cl)C(=O)CN1C(=O)c1c[nH]c(=O)c(Cl)c1` (centres undefined), for which the Percent Effect was 5.06%.

For `Cc1cc(-c2cnc(N3CCSCC3)nc2C(C)C)on1`, the Percent Effect was 16%.

Consider `Cn1ccnc1CNC(=O)c1cncc(C2CCNCC2)n1`, for which the Percent Effect amounted to 1.13%.

As to `COc1cccc2ccc(N3CCC(O)(c4ccc(C)cn4)CC3)nc12`, the Percent Effect is 11.8%. Take `CCC(C(=O)NCCc1coc(-c2ccc(C)cc2)n1)N(C)C` (centres undefined): the Percent Effect came to 6.54%.

As to `Cc1ccc(CN2CCS(=O)(=O)C(C)(C)C2)cc1C`, the Percent Effect is -0.279%. The same measure for `COc1ccc(CN2C[C@@H]3CC[C@H](C2)N(S(=O)(=O)C2CC2)C3)cc1`: 10.7%; for `Cn1nc(C(=O)NCCc2ccc(OC3CCCC3)cc2)ccc1=O`: -4.35%. The same measure for `COCCC(=O)N1CCCC(CCC(=O)NCc2ccccc2F)C1` (centres undefined): 8.91%; for `Cc1cn2nc(N(C)C3CCCN(c4cccnn4)C3)sc2n1` (centres undefined): 2.94%.

For `O=C(Cc1ccsc1)N1CCC[C@@H]1Cn1c(=O)oc2ccccc21`, the Percent Effect was 28.3%.
